Screening data deposited in PubChem by National Center for Advancing Translational Sciences (NCATS).
Rows were chosen to be rich in hits. Some 4.6% of all compounds tested hit in one or more screens of this group.
TRHR ag = activates the human TRH receptor; P34981; actives 0.18% (n = 360,000); AID 493084; activation, % at 2 µM; TRHR cells, calcium flux fluo-8, FDSS agonist mode
Target sequence (P34981 whole entry, looked up): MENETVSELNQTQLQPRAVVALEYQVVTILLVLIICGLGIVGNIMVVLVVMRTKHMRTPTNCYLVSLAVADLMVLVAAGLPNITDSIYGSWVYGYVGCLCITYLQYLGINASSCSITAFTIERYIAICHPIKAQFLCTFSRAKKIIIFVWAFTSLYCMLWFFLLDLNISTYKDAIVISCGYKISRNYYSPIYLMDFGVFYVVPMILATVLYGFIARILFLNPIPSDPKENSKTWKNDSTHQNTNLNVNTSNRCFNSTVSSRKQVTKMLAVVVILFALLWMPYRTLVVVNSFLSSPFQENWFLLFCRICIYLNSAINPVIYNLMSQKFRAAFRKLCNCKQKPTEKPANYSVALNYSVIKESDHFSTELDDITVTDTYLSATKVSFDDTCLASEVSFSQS
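Read-out: compound-evoked intracellular calcium rise in TRHR cells, fluo-8 dye, kinetic FDSS fluorescence at 1 s/cycle following a 10-cycle baseline. Cells cultured overnight before dye loading (30 min–1.5 h, RT).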
D1 ag = activates the human D1 dopamine receptor; P21728; HEK293 T-REx D1 cells, calcium flux, agonist mode; activation, % at 2 µM; actives 1% (n = 360,000); AID 504660
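Inducible HEK293 T-REx D1 cells, force-coupled to calcium signalling, were plated at 4000 cells/well with tetracycline and held overnight at 30 C. After no-wash calcium dye loading, compound-evoked calcium rise over 180 s flagged agonists.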
D1 potentiator = human D1 dopamine receptor positive modulation; actives 0.036% (n = 360,000); P21728; potentiation, % at 10 µM; HEK293 TREx D1 cells, calcium flux, dopamine EC20 potentiation; in the data active means potentiation above about 30%
D1 antag = blocks dopamine activation of the human D1 receptor; P21728; HEK293 TREx D1 cells, calcium flux, dopamine EC80; active compounds read low; activity change, negative = inhibition, % at 10 µM; actives 3.2% (n = 360,000); AID 504652; in the data active means activity change below about -30%
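HEK293 T-REx cells expressing inducible, force-coupled D1 receptor; no-wash Ca dye, 30–90 min RT. Cmpd → 180 s read at 1 Hz → EC80 DA → 180 s read.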
TRHR PAM = allosterically enhances the human TRH receptor; P34981; TRHR cells, fluo-8 calcium fluorescence, EC20 TRH enhancement; actives 0.66% (n = 360,000); AID 493056; enhancement, % at 2 µM; in the data active means enhancement above about 30%
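Enhancer read-out: after compound pinning and an initial kinetic agonist-mode read, an EC20 of TRH (10 nM final) was injected and fluo-8 calcium signal (Ex 480/Em 530) followed at 1 s/cycle for 100 cycles in TRHR-expressing cells.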
Each line names hits and unclear results; the compound was inactive in the other large screens. Unless noted, no stated cut-off is given here; in the data, active means activation above about 30%; inactive means the rest.

CCN1CC2=C(OC(N)=C(C#N)C2c2ccccc2)/C(=C\c2ccccc2)C1 (centres undefined)	D1 antag -73.1
O=C(O)c1ccc(N/N=C/c2ccc(OC(=O)c3cccc(Cl)c3)cc2)cc1	D1 ag 37, D1 antag -36
COC(=O)c1ccc(NC(=O)COC(=O)CCC2CCCC2)cc1	D1 antag -41 (no result: D1 potentiator)
CN(C(=O)c1cccc(N2C(=O)C3CC=CCC3C2=O)c1)C1CCCCC1 (centres undefined)	D1 antag -30.5
Cc1ccc(-n2c(=O)c3oc4ccccc4c3n(Cc3ccccc3)c2=O)cc1C	none
CCCCCCSc1ccc(-c2nc3ccc(C)cn3c2NCc2ccccc2)cc1	D1 antag -36
COc1ccccc1C1CC(=O)N(c2cccc(C(F)(F)F)c2)C2=C1C(=O)OC2 (centres undefined)	none
O=C(COC(=O)c1ccc(S(=O)(=O)NCc2ccco2)cc1)c1ccccc1	none
CN(C)c1ccc(/C=C/c2ccc3c4ccccc4ccc3[n+]2-c2ccccc2)cc1	D1 antag -32.6
O=C1CC(c2ccccc2)Cc2[nH]c(=O)c(C(=O)Nc3cccc(F)c3)cc21 (centres undefined)	none
COc1ccc(C(=O)NC(=S)Nc2cccc(S(=O)(=O)N3CCOCC3)c2)cc1	none
COCCCNCCCCOc1ccccc1-c1ccccc1	D1 antag -37
CC(=O)c1ccc(OCCCC(=O)NC2CCCc3ccccc32)cc1 (centres undefined)	D1 antag -32
CC(C(=O)N1CCOCC1)c1ccccc1 (centres undefined)	none
CCN1CCN(c2ccc(NC(=O)c3cccc(F)c3)cc2Cl)CC1	D1 antag -36
Fc1ccc(-c2noc3ncnc(NCC4CCN(Cc5ccc(Cl)cc5)CC4)c23)cc1	none
COc1ccc(C(=O)N2CCN(c3nc4c(OC)cccc4s3)CC2)cc1OC	none (no result: D1 antag)
N#Cc1ccccc1COC(=O)c1ccc2c(c1)OCO2	D1 antag -41.5
CCc1ccc(N=Nc2ccc(O)c3[nH]cnc23)cc1	D1 ag 40.0 (no result: D1 antag)
COc1ccccc1Nc1nc(NCc2ccco2)c2ccccc2n1	D1 antag -93
CN(C(=O)CSc1nc(C2CCCC2)nc2c1c(=O)n(C)c(=O)n2C)c1ccccc1	none
COc1ccc(C(C)=O)cc1CSc1ccc(S(=O)(=O)N2CCCCC2)cn1	D1 antag -43.7
CCCn1c2ccccc2c2cnn(CC(=O)NCCc3ccc(S(N)(=O)=O)cc3)c(=O)c21	TRHR ag 40.3
O=C(CSc1nnc(Cn2c(=O)sc3ccccc32)n1-c1ccccc1)N1CCOCC1	none
CCOc1ccccc1NS(=O)(=O)c1ccc(N2CCCCS2(=O)=O)cc1	none
Cc1cc2c(s1)c1cnn(Cc3cccc(Cn4ncc5c6sc(C)cc6n(C)c5c4=O)c3F)c(=O)c1n2C	none
O=C(Nc1ccccc1OCc1cc(=O)n2ccccc2n1)c1ccccc1F	none
COc1cccc(-n2nc(C(=O)O)c3ccccc3c2=O)c1	none
Cc1cccc(N(C(=O)c2csnn2)C(C(=O)NC2CCCCC2)c2ccccn2)c1C (centres undefined)	TRHR PAM 38.1
Cc1cc(Cl)ccc1NC(=O)CCn1nc(C)c2c(C)n(-c3ccccc3)nc2c1=O	none
N#Cc1nc(-c2ccco2)oc1N1CCCC1	none
O=[N+]([O-])c1ccc(OCCCCN2CCc3ccccc3C2)cc1	D1 antag -63
COC(=O)c1sc(N2C(=O)c3oc4ccc(C)cc4c(=O)c3C2c2ccc(O)c(OC)c2)nc1C (centres undefined)	none
O=C(Nc1ccc(N2CCCC2)c(Cl)c1)c1ccc([N+](=O)[O-])o1	none
COc1ccc(CNC(=O)C2CCCN(C(=O)c3cnn(-c4ccc(F)cc4)c3-n3cccc3)C2)cc1 (centres undefined)	none
CS(=O)(=O)c1oc(-c2ccc(F)cc2)nc1S(=O)(=O)c1ccc(Cl)cc1	TRHR PAM 48.7
COc1ccccc1NC(=O)NC1CCCc2ccccc21 (centres undefined)	none
Cc1ccc(-n2ncc(C(=O)Nc3ccc4c(c3)OCCO4)c2C2CCN(C(=O)OC(C)(C)C)CC2)cc1	TRHR PAM 31.3
CCOc1ccc(NC(=O)CSc2cn(CC(=O)N3CCOCC3)c3ccccc23)cc1	none
COc1ccc(-c2noc(CSc3nnc(-c4ccccc4)n3C)n2)cc1	none
